DT40 TDP1 no CPT = qHTS for Inhibitors of human tyrosyl-DNA phosphodiesterase 1 (TDP1): qHTS in cells in absence of CPT; DT40 Tdp1-/- hTDP1 cells, no CPT, ATP luminescence, 48 h; Potency, µM (top dose mostly 46.2 µM), for the others: at the top dose activity change, negative = growth inhibition, actives largely listed as inhibitors; actives 15% (n = 420,000); AID 686978, 2013; note: potency is the fitted concentration of half-maximal effect; nearly all actives have a fitted effect of over 55% in size
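Cells were dispensed at 400 per well, compounds added by pin tool, plates incubated ≥48 hr at 37 °C, then CellTiter-Glo added for 30 min at room temperature before luminescence reading. Line: DT40 Tdp1-/- complemented with hTDP1; camptothecin omitted.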
CtBP-E1A inh = inhibitors of CtBP/E1A interaction; AlphaScreen GST-E1A/His-CtBP binding, 1536-well; hits give low values; activity change, % (concentration not given with the values); actives 0.49% (n = 340,000); AID 651724; in the data active = activity change below about -65%; inconclusive = mostly about -30% to -63%
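AlphaScreen with 125 nM GST-E1A and 125 nM His-CtBP (5X stocks) in Tris pH 8.0, 300 mM NaCl, BSA, Tween 20, TCEP. Compounds preincubated 2 h at 37 deg C, then glutathione donor/nickel acceptor beads added for 1 h at 37 deg C in dark.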
TDP1 block = inhibitors of human tyrosyl-DNA phosphodiesterase TDP1; Q9NUW8; recombinant TDP1, AlphaScreen DNA substrate cleavage; Potency, µM (highest dose often 130 µM), for the others: at the top dose activity change, negative = inhibition, hits mostly inhibitors; actives 0.28% (n = 350,000); note: potency is the fitted concentration of half-maximal effect; nearly all actives have a fitted effect of over 40% in size
Target sequence (Q9NUW8 whole entry, looked up): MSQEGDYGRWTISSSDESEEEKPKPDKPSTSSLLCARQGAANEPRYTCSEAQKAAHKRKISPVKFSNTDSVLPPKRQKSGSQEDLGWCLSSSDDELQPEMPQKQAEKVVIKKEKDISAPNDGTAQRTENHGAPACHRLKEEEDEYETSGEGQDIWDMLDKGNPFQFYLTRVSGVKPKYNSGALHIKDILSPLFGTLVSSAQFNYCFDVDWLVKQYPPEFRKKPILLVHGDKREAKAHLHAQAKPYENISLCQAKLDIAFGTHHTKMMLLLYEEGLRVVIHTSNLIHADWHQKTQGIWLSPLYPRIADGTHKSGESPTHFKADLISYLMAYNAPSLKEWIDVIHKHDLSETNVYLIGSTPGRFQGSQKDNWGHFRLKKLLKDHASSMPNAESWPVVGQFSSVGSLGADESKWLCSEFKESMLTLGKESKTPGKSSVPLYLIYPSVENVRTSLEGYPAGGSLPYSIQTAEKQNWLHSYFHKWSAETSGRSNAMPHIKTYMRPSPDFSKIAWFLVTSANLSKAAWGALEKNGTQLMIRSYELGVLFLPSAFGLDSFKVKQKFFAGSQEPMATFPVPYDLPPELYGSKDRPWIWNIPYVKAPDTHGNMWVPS
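Tdp1 1 nM final; 15 min RT w/ cpd; substrate 15 nM, 5 min; beads 10 ug/ml, 10 min; AlphaScreen read. Neg ctrl: no enzyme.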
DT40 TDP1 CPT = DT40-hTDP1 cell growth loss with CPT. chicken DT40 Tdp1-/-;hTDP1 cells + 20 nM CPT, ATP luminescence, 48 h. Potency, µM (highest dose often 46.2 µM), without a hit: at the top dose activity change, negative = growth inhibition, actives largely listed as inhibitors. actives 12% (n = 420,000). AID 686979; note: potency is the fitted concentration of half-maximal effect; nearly all actives have a fitted effect of over 55% in size
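Cell growth measured by CellTiter-Glo luminescence after a minimum 48 h, 37 C compound exposure with 20 nM CPT in Tdp1-knockout DT40 cells stably expressing hTDP1, seeded 400/well; qHTS titration format.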
IL-1B inflam inh = blocks inflammasome-driven IL-1 beta release. THP-1 LPS/ATP IL-1B secretion, AlphaLISA, 16 h; hits give low values. activity change, % at 57.5 µM. actives 4.7% (n = 360,000); in the data active = activity change below about -50%; inconclusive = mostly about -30% to -49%
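Secreted IL-1B measured by AlphaLISA bead assay after 16 h compound exposure of THP-1 cells; compounds (final up to 57.5 uM) added 1 h before LPS (250 ng/mL) and ATP (1.25 mM) stimulation; lower signal means less secretion.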
Six1-Eya2 inh = inhibitors of human Six1/Eya2 interaction. Q15475+O00167. AlphaScreen GST-Six1/His-Eya2 binding, biochemical; hits give low values. activity change, % (concentration not given with the values). actives 0.56% (n = 360,000). AID 651725; in the data active = activity change below about -65%; inconclusive = mostly about -30% to -63%
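Homogeneous AlphaScreen proximity assay pairing GST-Six1 with His-tagged Eya2 (added as 5X mix: 250 nM and 500 nM) in 50 mM Tris pH 8.0, 300 mM NaCl, 1 mM TCEP. Glutathione donor and nickel acceptor beads; 1 h, 37 °C, dark.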
Active calls of the source: *; ? = inconclusive; / = no result given; [ ] = remark or other dose. A selection: hits, their analogues and other compounds. The true share with any hit is near 18%. Unless noted, calls come from the whole dose curve; as a rule, active = well fitted curve in the direction sought with a large enough effect; inconclusive = small, poorly fitted or top-dose-only effect, or another doubt; inactive = no such curve, though single readings can be large; an effect the other way counts as inactive or inconclusive. % is set by controls: 0 for no effect and ±100 for the full control effect.

SMILES	DT40 TDP1 no CPT	CtBP-E1A inh	TDP1 block	DT40 TDP1 CPT	IL-1B inflam inh	Six1-Eya2 inh
O=C1/C(=C/c2ccccn2)SC(=S)N1Nc1ncc(C(F)(F)F)cc1Cl	?	-15	/	8.2µM*	-8	-7
Cc1nc(SCC(=O)N2CCN(C(=O)c3cccs3)CC2)c2c(C)c(C)sc2n1	16µM*	0	-9%	26µM*	-4	9
Cc1ccc2nc3sc(-c4nnc(-c5ccccc5[N+](=O)[O-])o4)c(N)c3cc2c1	/	/	3%	/	/	/
COc1ccc(-c2noc(CCC(=O)NCCCN3CCC(Cc4ccccc4)CC3)n2)cc1	15µM*	0	1%	15µM*	-64*	-1
CCOC(=O)Cc1c(C)nc2c(-c3ccc(Cl)cc3)c(C)[nH]n2c1=O	23µM*	14	5%	23µM*	42	?
OCC[n+]1ccc(/C=C/c2c[nH]c3ccccc23)cc1	5.8µM*	2	0%	6.5µM*	26	-1
CCS(=O)(=O)c1ncc(Cl)c(C(=O)N(Cc2ccccc2)c2ccc(OC)cc2)n1	0.65µM*	/	4%	1µM*	/	/
O=C1/C(=C/c2ccco2)SC(=S)N1c1cccnc1	-25%	-29	/	5%	6	-71*
CC(CNC(=O)c1ccc(Cn2c(SCc3ccccc3)nc3cccnc32)cc1)c1ccccc1 (stereo not given)	21µM*	/	10%	?	/	/
Cc1ccc(S(=O)(=O)CCC(=O)Nc2cccc([N+](=O)[O-])c2)cc1	?	/	-5%	-10%	46	-2
O=C(c1cn(-c2ccccc2)nc1-c1cccs1)N1CCN(c2ccccn2)CC1	21µM*	-2	11%	?	4	-18
CCc1ccc(N(CC)C(=O)c2ccc3c(=O)n4c(nc3c2)CCCCC4)cc1	16µM*	/	5%	?	/	/
CCOC(=O)COc1ccc2c(c1)c(C(C)=O)c(C)n2-c1ccccc1	-15%	5	/	12%	8	-3
CC(=O)NC(CCCCNC(=S)NC1CCCCC1)C(=O)O (stereo not given)	-4%	-6	3%	-12%	0	-4
O=C(COc1ccc(Cl)cc1Cl)NCc1ccco1	-7%	-3	1%	-19%	-15	-6
Cc1ccc(NC(=O)CN(C)C(=O)c2ccc(OCc3c(C)noc3C)cc2)cc1	-22%	-12	1%	-20%	5	-2
O=S(=O)(Nc1ccc(Cc2ccncc2)cc1)c1ccc(Br)s1	?	-4	2%	-26%	39	1
Cc1cc(N2C(=O)C3C4C=CC(C4)C3C2=O)ccc1NC(=O)c1cccs1 (stereo not given)	?	9	13µM*	-26%	-13	3
CN(C)c1nc(/C=C(\C#N)C(N)=O)c(Cl)n1-c1ccc(F)cc1	21µM*	2	-2%	16µM*	-98*	-3
Cc1cc(C)c(S(=O)(=O)N2CCN(CCO)CC2)c(C)c1	-1%	4	-3%	-13%	-10	0
COc1cc2c(-c3ccc4[nH]ccc4c3)c(-c3ccc(C#N)cc3)oc(=O)c2cc1OC	5.8µM*	/	-3%	15µM*	9	3
CCOc1ccccc1OCC(=O)Nc1ccc(S(=O)(=O)N(C)C)cc1	-15%	11	4%	-13%	14	2
COc1ccc(-n2c(C)cc(C(=O)Cn3c(NCCO)nc4ccccc43)c2C)cc1	21µM*	-17	10%	?	42	-11
COc1ccc2oc(C(=O)NCCc3ccccc3)c(C)c2c1	?	-6	/	0%	-27	2

Compound activity as filed in PubChem BioAssay.
